Calls of active or inactive are those of the source. Rule for the calls: active = hit-call score of the fitted dose curve at least 0.9, where 1 is the maximum; inactive = score below 0.9.
Legend:
[1] = ATG_E_Box_CIS: Attagene CIS-FACTORIAL HepG2 Assay for human Enhancer Box (E-box) (AID 2282936); settings: HepG2 E-box cis-reporter transcription, actives raise or lower the signal
Outline: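 Fluorescent reporter fragments separated by capillary electrophoresis gave the signal; mRNA came from HepG2 cells transfected with cis-element reporters and treated 24 h. Curves fitted bidirectionally relative to DMSO controls.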

[2] = ATG_M_61_CIS: Attagene CIS-FACTORIAL HepG2 Assay for M61 Transcription Factor (Internal Marker) (AID 2282937); settings: HepG2 Attagene CIS-FACTORIAL M61 internal marker reporter; actives raise or lower the signal
Outline: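 Cells were transfected with reporter units under cis-regulatory promoters, treated with chemicals for 24 h, then lysed for RNA. Reporter transcripts were quantified by RT-PCR and capillary electrophoresis, and activity was fitted bidirectionally against DMSO.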

[3] = ATG_EGR_CIS: Attagene CIS-FACTORIAL HepG2 Assay for human Early Growth Response 1 (EGR1) (AID 2282938); settings: HepG2 Attagene CIS-FACTORIAL EGR reporter mRNA; actives raise or lower the signal
Outline: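 Endogenous TF activity in HepG2 liver cells was gauged through cis-promoter reporter constructs transiently transfected. After 24 h dosing, reporter mRNA was quantified by RT-PCR and capillary electrophoresis, and curves fitted in both directions versus DMSO.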

[4] = ATG_M_19_CIS: Attagene CIS-FACTORIAL HepG2 Assay for M19 Transcription Factor (Internal Marker) (AID 2282939); settings: HepG2 Attagene CIS-FACTORIAL M19 internal marker reporter; actives raise or lower the signal
Outline: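 Readout: fluorescent reporter-transcript fragments by capillary electrophoresis after RT-PCR. Human HepG2 liver cells carried transfected MRTU constructs reporting endogenous transcription-factor activity; exposure 24 h. Gain or loss of signal fitted relative to DMSO.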

[5] = ATG_ERE_CIS: Attagene CIS-FACTORIAL HepG2 Assay for Estrogen Response Element (ERE) (AID 2282940); settings: HepG2 ERE cis-reporter, Attagene RNA transcript; actives raise or lower the signal
Outline: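 Readout: reporter mRNA induction by RT-PCR, FAM-labelled primer extension, HpaI digestion and capillary electrophoresis, 24 h after dosing transfected HepG2 cells. Endogenous transcription factors act on cis-element-regulated reporters. Gain or loss fitted against DMSO.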

[6] = ATG_Ets_CIS: Attagene CIS-FACTORIAL HepG2 Assay for human Erythroblast Transformation Specific (ETS) (AID 2282941); settings: HepG2 ETS cis-reporter transcription, actives raise or lower the signal
Outline: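 Endogenous transcription factor activity read as reporter mRNA via RT-PCR and capillary electrophoresis, with gain or loss fitted bidirectionally against DMSO. Human HepG2 liver cells, transiently transfected CIS reporter constructs, 24 h exposure.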

[7] = molecular target: Hepatocyte nuclear factor 3-beta (Homo sapiens) (UniProt Q9Y261); assay: ATG_FoxA2_CIS: Attagene CIS-FACTORIAL HepG2 Assay for human Forkhead box A2 (FOXA2) (AID 2282942); settings: HepG2 cis-reporter transcription factor activity, 24 h; actives raise or lower the signal
Hepatocyte nuclear factor 3-beta (Homo sapiens), sequence (Q9Y261 whole entry, looked up): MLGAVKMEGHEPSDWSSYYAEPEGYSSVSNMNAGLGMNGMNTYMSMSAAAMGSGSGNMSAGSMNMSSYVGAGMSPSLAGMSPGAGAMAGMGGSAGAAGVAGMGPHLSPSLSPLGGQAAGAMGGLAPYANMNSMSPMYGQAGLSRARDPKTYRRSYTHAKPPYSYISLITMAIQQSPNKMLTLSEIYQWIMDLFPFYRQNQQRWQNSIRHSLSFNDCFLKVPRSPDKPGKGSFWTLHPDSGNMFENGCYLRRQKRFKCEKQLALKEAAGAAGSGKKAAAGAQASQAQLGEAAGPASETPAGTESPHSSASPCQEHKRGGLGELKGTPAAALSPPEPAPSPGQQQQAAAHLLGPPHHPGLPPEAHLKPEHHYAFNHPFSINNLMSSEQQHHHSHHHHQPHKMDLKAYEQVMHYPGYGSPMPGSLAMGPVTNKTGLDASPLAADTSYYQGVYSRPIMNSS
Outline: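 Endogenous transcription factor activity was read in HepG2 cells carrying transiently transfected cis-promoter reporter units. After 24 h dosing, reporter mRNA was quantified by RT-PCR and capillary electrophoresis, and values fitted bidirectionally versus DMSO.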

[8] = ATG_FoxO_CIS: Attagene CIS-FACTORIAL HepG2 Assay for human Forkhead box O (FoxO) (AID 2282943); settings: HepG2 Attagene cis-reporter, FoxO element, mRNA; actives raise or lower the signal
Outline: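 Endogenous transcription factor activity read from multiplexed cis-promoter reporter transcripts in transiently transfected HepG2, 24 h after dosing. Reporter RNA measured via RT-PCR plus capillary electrophoresis of FAM-labeled products; gain or loss relative to DMSO.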

[9] = ATG_GATA_CIS: Attagene CIS-FACTORIAL HepG2 Assay for human GATA Binding Protein (AID 2282944); settings: HepG2 GATA cis-element reporter, Attagene multiplex mRNA; actives raise or lower the signal
Outline: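 Read-out: fluorescent reporter mRNA fragments resolved by capillary electrophoresis after RT-PCR. Human liver HepG2 cells carried transiently transfected cis-regulated reporter constructs; chemicals incubated 24 h; gain or loss of signal fitted relative to DMSO.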

[10] = ATG_GLI_CIS: Attagene CIS-FACTORIAL HepG2 Assay for human Zinc Finger Protein GLI1 (AID 2282945); settings: HepG2, Attagene cis-factorial reporter mRNA, GLI element; actives raise or lower the signal
Outline: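 Bidirectional curve fits relative to DMSO, using reporter mRNA levels from RT-PCR plus capillary electrophoresis. Cells were HepG2 transiently carrying cis-regulated reporter constructs, harvested 24 h after dosing.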

For `O=[N+]([O-])C1(Br)COCOC1`, the AC50 [1] was 61 µM (active), the outcome [2] was “inactive” and the outcome [3] was “inactive”. For the same compound, the outcome [4] was “inactive”, the outcome [5] was “inactive” and the outcome [6] was “inactive”. The outcome [7] was “inactive”, the outcome [8] was “inactive” and the outcome [9] was “inactive”. For the same compound, the outcome [10] was “inactive”.
For `CC(C)(C)c1ccc(N)cc1`, the outcome [1] was “inactive”, the outcome [2] was “inactive” and the outcome [3] was “inactive”. For the same compound, the outcome [4] was “inactive”, the AC50 [5] was 59.9 µM (active) and the outcome [6] was “inactive”. For the same compound, the outcome [7] was “inactive”, the outcome [8] was “inactive” and the outcome [9] was “inactive”. For the same compound, the outcome [10] was “inactive”.
For `COC(=O)/C=C\C(=O)O`, the outcome [1] was “inactive”, the outcome [2] was “inactive” and the outcome [3] was “inactive”. The outcome [4] was “inactive”, the outcome [5] was “inactive” and the outcome [6] was “inactive”. For the same compound, the outcome [7] was “inactive”, the outcome [8] was “inactive” and the outcome [9] was “inactive”. The outcome [10] was “inactive”.
In the case of `CC(=O)CC(N)=O`, the outcome [1] is reported as “inactive”, the outcome [2] is reported as “inactive” and the outcome [3] is reported as “inactive”. For the same compound, the outcome [4] was “inactive”, the outcome [5] was “inactive” and the outcome [6] was “inactive”. For the same compound, the outcome [7] was “inactive”, the outcome [8] was “inactive” and the outcome [9] was “inactive”. For the same compound, the outcome [10] was “inactive”.
With `C=CC(=O)OCCOC1C2CCC1C1CC=CC12` (stereo not given) the outcome [1] was “inactive”, the outcome [2] was “inactive” and the outcome [3] was “inactive”. The outcome [4] was “inactive”, the outcome [5] was “inactive” and the outcome [6] was “inactive”. For the same compound, the outcome [7] was “inactive”, the outcome [8] was “inactive” and the outcome [9] was “inactive”. The outcome [10] was “inactive”.
For `O=Cc1ccc(CO)o1`, the outcome [1] was “inactive”, the outcome [2] was “inactive” and the outcome [3] was “inactive”. The outcome [4] was “inactive”, the outcome [5] was “inactive” and the outcome [6] was “inactive”. The outcome [7] was “inactive”, the outcome [8] was “inactive” and the outcome [9] was “inactive”. The outcome [10] was “inactive”.
In the case of `c1c[nH]cn1`, the outcome [1] is reported as “inactive”, the outcome [2] is reported as “inactive” and the outcome [3] is reported as “inactive”. For the same compound, the outcome [4] was “inactive”, the outcome [5] was “inactive” and the outcome [6] was “inactive”. For the same compound, the outcome [7] was “inactive”, the outcome [8] was “inactive” and the outcome [9] was “inactive”. The outcome [10] was “inactive”.
For `Cc1cc(C)c(C(=O)O)c(C)c1`, the outcome [1] was “inactive”, the outcome [2] was “inactive” and the outcome [3] was “inactive”. For the same compound, the outcome [4] was “inactive”, the outcome [5] was “inactive” and the outcome [6] was “inactive”. For the same compound, the outcome [7] was “inactive”, the outcome [8] was “inactive” and the outcome [9] was “inactive”. For the same compound, the outcome [10] was “inactive”.
With `CC(=O)c1ccc[nH]1` the outcome [1] was “inactive”, the outcome [2] was “inactive” and the outcome [3] was “inactive”. For the same compound, the outcome [4] was “inactive”, the outcome [5] was “inactive” and the outcome [6] was “inactive”. The outcome [7] was “inactive”, the outcome [8] was “inactive” and the outcome [9] was “inactive”. The outcome [10] was “inactive”.
In the case of `Cc1cccc(N)n1`, the outcome [1] is reported as “inactive”, the outcome [2] is reported as “inactive” and the outcome [3] is reported as “inactive”. The outcome [4] was “inactive”, the outcome [5] was “inactive” and the outcome [6] was “inactive”. The outcome [7] was “inactive”, the outcome [8] was “inactive” and the outcome [9] was “inactive”. For the same compound, the outcome [10] was “inactive”.
For `Cc1cc(C)c(C)cc1C`, the outcome [1] was “inactive”, the outcome [2] was “inactive” and the outcome [3] was “inactive”. The outcome [4] was “inactive”, the outcome [5] was “inactive” and the outcome [6] was “inactive”. The outcome [7] was “inactive”, the outcome [8] was “inactive” and the outcome [9] was “inactive”. The outcome [10] was “inactive”.
In the case of `Cc1cc(=O)n(-c2ccccc2)n1C`, the outcome [1] is reported as “inactive”, the outcome [2] is reported as “inactive” and the outcome [3] is reported as “inactive”. For the same compound, the outcome [4] was “inactive”, the outcome [5] was “inactive” and the outcome [6] was “inactive”. The outcome [7] was “inactive”, the outcome [8] was “inactive” and the outcome [9] was “inactive”. The outcome [10] was “inactive”.

— PubChem BioAssay (EPA / NIEHS)
